# High-throughput results deposited in PubChem by Broad Institute.
# Only some compounds are listed: those with a hit (about 1.8% of all), similar ones and a draw of the others.
# ERp5 block: inhibitors of ERp5-driven insulin aggregation, primary screen, biochemical, turbidity, absorbance 650 nm, single point | Protein disulfide-isomerase A6 (Homo sapiens), Q15084 | inhibition, % at 9.99 µM | AID 651711, 2012 | actives 0.05% (n = 350,000) | 90 min;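 active = mean replicate inhibition above about 25%, with every replicate also reaching it, limit read from the data, passing the limit was not always enough; inconclusive = only one of those two criteria met; inactive = neither criterion met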
# ERAP1 inh: human ERAP1 aminopeptidase inhibitors, primary screen, biochemical, single point, plate reader. actives 0.15% (n = 340,000). recombinant ERAP1, Leu-AMC fluorescence, 60 min. Endoplasmic reticulum aminopeptidase 1 (Homo sapiens), Q9NZ08. inhibition, % at 10.7 µM. AID 652197, 2013;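 active = mean replicate inhibition of at least 30%, or all replicates individually reaching that 30% level; inactive = mean below 30% and not every replicate reaching it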;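 also: 0% = neutral control wells and 100% = L-leucinethiol positive control wells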
# PDI inh: inhibitors of human PDI, primary screen, biochemical, turbidity, single point, plate reader | Protein disulfide-isomerase (Homo sapiens), P07237 | PDI insulin aggregation turbidity, A650, 90 min | inhibition, % at 10 µM | actives 0.052% (n = 350,000) | AID 588391, 2011;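 active = mean inhibition across replicates of 30% or more, whatever share of single replicates reach that level; inconclusive = mean inhibition below 30% while every single replicate reaches 30%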
# Target sequence (P07237 whole entry, looked up): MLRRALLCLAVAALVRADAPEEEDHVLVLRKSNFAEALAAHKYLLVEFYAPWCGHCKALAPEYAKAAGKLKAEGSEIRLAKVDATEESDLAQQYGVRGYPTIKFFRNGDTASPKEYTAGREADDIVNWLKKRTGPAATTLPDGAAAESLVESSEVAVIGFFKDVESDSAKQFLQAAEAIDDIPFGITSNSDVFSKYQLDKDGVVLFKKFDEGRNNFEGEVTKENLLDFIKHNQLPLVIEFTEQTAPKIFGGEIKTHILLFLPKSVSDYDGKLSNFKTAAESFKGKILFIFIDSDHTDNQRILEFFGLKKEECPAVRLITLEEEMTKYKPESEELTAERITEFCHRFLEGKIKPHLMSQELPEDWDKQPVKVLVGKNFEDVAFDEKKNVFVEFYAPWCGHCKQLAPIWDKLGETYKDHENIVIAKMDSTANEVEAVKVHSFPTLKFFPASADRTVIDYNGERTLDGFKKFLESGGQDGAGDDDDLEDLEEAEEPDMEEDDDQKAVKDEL
# DENV2 CPE rescue: inhibitors of DENV2 cytopathic effect, primary screen, cell-based, plate reader, single concentration | DENV2-infected cells, cytopathic effect rescue | CPE inhibition, % at 9.99 µM | actives 1.7% (n = 350,000); in the data active = CPE inhibition above about 20%, passing the limit was not always enough; inconclusive = no clear call, values can overlap the other calls; tested in BHK-21 cells;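 also: 0% = median of neutral control wells and 100% = median of positive control wells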
# MLL AF4-AF9 inh: inhibitors of AF4 peptide binding to AF9, primary screen, biochemical, AlphaScreen, biotin-AF4 peptide, FLAG-AF9, single point; inhibition, % at 10 µM; actives 0.47% (n = 350,000);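 active = every replicate reaching a set inhibition limit, whatever the replicate mean, cut at about 25% in these data; inconclusive = mean inhibition reaches that limit but some replicates miss it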;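 also: 0% = plate neutral control median and 100% = total signal loss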
# * = called active by the depositor; ? = inconclusive; . = no result shown.
SMILES,ERp5 block,ERAP1 inh,PDI inh,DENV2 CPE rescue,MLL AF4-AF9 inh
O=C1N(Cc2ccccc2)Cc2ccccc2[C@H]2OC(c3ccc(OCCCO)cc3)=N[C@@]12CCS(=O)(=O)c1ccccc1,5.1,-3.6,.,9.8,-1.3
C[C@@H]1CCCCO[C@H](CN(C)S(=O)(=O)c2ccc(F)cc2)[C@@H](C)CN([C@H](C)CO)C(=O)c2cc(NS(C)(=O)=O)ccc2O1,2.7,-3.7,.,10.9,-3.8
COc1ccc(C2CC(c3ccccc3O)=NN2C(=O)c2ccccc2)cc1OC (configuration not stated),?,-2.8,2.4,3.7,41.1*
c1ccc(CCNCCCOc2cccc3ccccc23)cc1,10.3,1.4,-2.2,35.2*,7.6
CCC(=O)Nc1ccc2c(c1)C(=O)N(C)C[C@@H](OC)[C@H](C)CN(C(=O)COC)[C@H](C)CO2,-4.5,-0.1,.,-3.7,0.4
COC(=O)C(CC#Cc1ccc2c(c1)[C@]1(C(=O)N2)[C@H](c2ccc(OCCO)cc2)N2[C@H](c3ccccc3)[C@H](c3ccccc3)OC(=O)[C@H]2[C@@H]1C(=O)N1CCc2cc(OC)c(OC)cc2C1)C(=O)OC,-3.1,-1.5,.,-8.1,0.2
CC(=O)NC[C@@H]1[C@H](c2ccc(-c3ccccc3)cc2)[C@H](CO)N1C(=O)C1CC1,-3.1,2.3,.,76.2*,-10.4
CC(C)c1onc(C(=O)N2CCN(Cc3ccccc3)CC2)c1[N+](=O)[O-],-6.6,-1.5,.,168.1*,1.3
CCCNC(=O)N1C[C@H](C)[C@@H](OC)CN(C)C(=O)c2cc(NC(C)=O)ccc2OC[C@@H]1C,-4.4,-0.5,.,10.2,-3.9
Cc1ccc(CNC(=O)c2cccc3c2C(=O)c2ccc(N4CCCCC4)cc2S3(=O)=O)cc1,10.4,3.0,1.1,.,-1.0
CN(CC(=O)Nc1ccc(Cl)c(C(F)(F)F)c1)C(=O)c1cc(-c2ccncc2)nc2ccccc12,-0.2,-3.9,-4.9,1.0,-4.2
Cc1ccc2nc(-c3cccc(Br)c3)c(Cc3cccc(Cl)c3)n2c1,25.3*,0.5,.,53.9*,-1.3
COc1ccc(NC(=O)COc2cccc3c2CCNC3=O)cc1,-6.8,0.0,-5.7,-3.6,-0.3
COc1ccc(S(=O)(=O)Nc2ccc3c(c2)C(=O)N([C@@H](C)CO)C[C@H](C)[C@@H](CN(C)C(=O)Nc2ccc(C(F)(F)F)cc2)OCCCC[C@H](C)O3)cc1,3.0,-1.5,.,106.4*,-0.2
Cc1ccccc1OCCOC(=O)c1cc(S(=O)(=O)N2CCOCC2)ccc1C,-9.8,-2.9,19.4,71.7*,-3.1
CCC(=O)N1CC2(C1)[C@@H](c1ccc(-c3ccc(F)cc3)cc1)[C@@H](CO)N2C(=O)CC,8.1,2.2,.,3.9,2.3
C[C@@H]1CCCCO[C@@H](CN(C)C(=O)c2ccccc2)[C@@H](C)CN([C@@H](C)CO)C(=O)c2cc(NS(=O)(=O)c3ccc(F)cc3)ccc2O1,-8.9,-5.0,.,121.1*,-0.1
CN(CC(=O)Nc1ccccc1Cl)C(=O)COC(=O)c1cccs1,-2.7,4.6,12.4,56.7*,3.1
COc1ccc(CN(C)C[C@@H]2OCc3cnnn3CCCC(=O)N([C@H](C)CO)C[C@@H]2C)cc1,-4.3,-1.0,.,-11.2,-0.8
O=C(N[C@H](Cc1ccccc1)C(=O)NC1CCCCC1)[C@H]1O[C@@H](n2ccc(=O)[nH]c2=O)[C@H](O)[C@@H]1O,4.8,1.7,.,28.5*,.
COc1cc(CN(C)Cc2cccc3ccccc23)cc([N+](=O)[O-])c1O,1.7,-0.2,13.4,42.5*,1.6
CO[C@@H]1CN(C)C(=O)c2cc(NC(=O)NC(C)C)ccc2OC[C@H](C)N(Cc2ccccn2)C[C@@H]1C,-1.4,-0.1,.,73.5*,2.3
COc1ccc(NC(=O)N(C)C[C@H]2Oc3ccc(NC(=O)Nc4ccc(F)cc4)cc3C(=O)N([C@H](C)CO)C[C@H]2C)cc1,-5.7,-1.2,.,-11.6,1.0
O=C(CN1CCOCC1)NCC[C@@H]1CC[C@H](NC(=O)Cc2ccccn2)[C@@H](CO)O1,4.5,0.2,.,22.6*,-1.2
Cc1ccc(S(=O)(=O)N2CC[C@@H]3[C@H]2c2cc(-c4ccc(C#N)cc4)ccc2N[C@@H]3CO)cc1,.,.,.,24.3*,.
SMILES,ERp5 block,ERAP1 inh,PDI inh,DENV2 CPE rescue,MLL AF4-AF9 inh
CCOC(=O)N1CCN(CC(=O)Nc2sc(CC)cc2C(=O)c2ccc(OC)cc2)CC1,0.3,6.7,-14.5,-11.2,27.1*
CCC(=O)Nc1ccc2c(c1)C(=O)N(C)C[C@@H](OC)[C@H](C)CN(C(=O)COC)[C@@H](C)CO2,7.5,-0.4,.,21.1*,-0.8
O=C(NCc1ccc2c(c1)OCO2)[C@@H]1[C@@H](CO)[C@@H]2Cn3c(cccc3=O)[C@H]1N2Cc1ccccc1,0.7,0.1,.,0.5,0.0
CCOc1cc(C(=O)N(C)CC(=O)Nc2cccc3ccccc23)ccc1OC,8.6,1.6,10.8,41.6*,1.0
CCC(=O)N1C[C@H]2[C@@H](c3ccccc31)[C@H](CO)N2C(=O)Nc1ccccc1F,4.0,-0.3,.,-1.6,-0.3
O=S(=O)(O)c1cc(O)c2ccc(Nc3ccccc3)cc2c1,7.6,40.2*,4.0,11.6,5.7
O=C1CN(c2nc3ccccc3n3cnnc23)CC(=O)N1CCc1ccccc1,-3.4,0.1,?,-2.5,25.2*
O=C(Cc1ccccc1)N1CC(=O)N2[C@H](CO)[C@H](c3ccc(Br)cc3)[C@@H]2C1,-3.3,2.2,.,11.3,-1.7
CCC(=O)N1C[C@H](C)[C@@H](OC)CN(C)C(=O)c2cc(NC(=O)NC3CCCC3)ccc2OC[C@H]1C,0.3,-2.7,.,43.1*,-10.9
COc1ccc(CN(C)C[C@@H]2Oc3ccc(NC(=O)Nc4ccc(C(F)(F)F)cc4)cc3C(=O)N([C@@H](C)CO)C[C@H]2C)cc1,5.7,2.8,.,43.6*,2.3
CC(C)NC(=O)N(C)C[C@@H]1Oc2c(cccc2N(C)C)C(=O)N([C@H](C)CO)C[C@H]1C,-1.4,3.4,.,27.3*,-2.4
O=C(CN1CCN(S(=O)(=O)c2ccc(F)cc2)CC1)NC1CCCC1,6.3,-0.9,2.3,-9.2,1.3
N#C[C@@H]1[C@H](c2ccc(C3=CCCCC3)cc2)[C@@H](CO)N1C(=O)Cc1ccncc1,-1.0,4.2,.,5.9,4.5
C[C@@H]1CCCCO[C@@H](CN(C)C(=O)Nc2ccc(C(F)(F)F)cc2)[C@@H](C)CN([C@H](C)CO)C(=O)c2cc(NS(=O)(=O)c3ccc(F)cc3)ccc2O1,6.4,-1.3,.,6.7,-0.4
C[C@H]1CN([C@@H](C)CO)C(=O)Cc2cc(NC(=O)Nc3cccc4ccccc34)ccc2O[C@H]1CN(C)C(=O)Nc1ccc2c(c1)OCO2,-9.7,-2.1,.,3.4,7.8
O=C(C[C@@H]1C[C@@H]2c3cc(NC(=O)CC4CC4)ccc3O[C@@H]2[C@H](CO)O1)NCc1ccccc1F,-2.8,1.1,.,-3.1,0.0
O=C(N/N=C/c1ccc[nH]1)c1cc(-c2cccs2)nc2ccccc12,12.6,2.3,6.2,1.0,17.8
COC(=O)c1ccc(CN2CC(=O)N3[C@@H](CO)[C@H](c4ccc(-c5ccccc5F)cc4)[C@@H]3C2)cc1,-5.3,0.9,.,2.3,7.0
